Assay results published in PubChem BioAssay AID652105 (National Center for Advancing Translational Sciences (NCATS), 2013).
The whole screen tested about 330,000 compounds, of which about 4,100 (1.2%) were called active. Inconclusive results (about 2%) are left out. How the source made its calls: active means max response of -50% or lower; inconclusive means between -30% and -50%; inactive means -30% or higher. For the sample, actives were picked, then their nearest neighbours and some compounds at random.

molecular target: Phosphatidylinositol 5-phosphate 4-kinase type-2 alpha (Homo sapiens) (UniProt P48426); test: qHTS for Inhibitors of phosphatidylinositol 5-phosphate 4-kinase (PI5P4K); conditions: PI5P4Kalpha enzyme, ADP-Glo luminescence, 60 min; active compounds read low; further: value at the top dose of about 77 µM
Summary of the method: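 Controls without substrate or without enzyme flank wells where PI5P4Kalpha converts substrate using 5 microM ATP (final). Incubation lasts 60 minutes at room temperature; ADP formed is read by ADP-Glo luminescence.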
On the % scale 0 is the no-effect control and ±100 the full control effect.

Sequence of Phosphatidylinositol 5-phosphate 4-kinase type-2 alpha (Homo sapiens) (P48426 whole entry, looked up): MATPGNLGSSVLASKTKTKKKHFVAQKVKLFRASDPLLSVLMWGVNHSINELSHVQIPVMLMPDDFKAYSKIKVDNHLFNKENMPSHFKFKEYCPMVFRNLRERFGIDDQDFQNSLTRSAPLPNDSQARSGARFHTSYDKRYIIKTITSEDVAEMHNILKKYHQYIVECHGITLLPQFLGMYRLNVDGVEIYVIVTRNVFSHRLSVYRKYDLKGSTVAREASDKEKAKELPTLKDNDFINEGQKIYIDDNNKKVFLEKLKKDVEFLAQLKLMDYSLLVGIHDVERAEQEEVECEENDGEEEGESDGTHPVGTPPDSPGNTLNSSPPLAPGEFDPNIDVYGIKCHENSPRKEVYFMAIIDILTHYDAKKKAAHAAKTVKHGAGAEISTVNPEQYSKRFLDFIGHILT

Compound	max response
CN1OC[C@@H]2CN(S(=O)(=O)c3cccc4ccccc34)[C@H](c3ccc(N4CCCCC4)cc3)C[C@@H]21	7.24% (inactive)
C[C@H]1Cn2cnc(C(=O)N[C@H](C)c3ccccc3)c2C(=O)N1	-2.59% (inactive)
CC1(C(=O)NCc2ccc3c(c2)OCO3)CCN1C(=O)Cc1cccc2ccccc12 (stereo unspecified)	1.27% (inactive)
CN1CCN(C(=O)c2ccc(NC(=O)c3ccc(Br)o3)cc2)CC1	-0.458% (inactive)
O=[N+]([O-])c1ccc(N2CCSCC2)cc1O	-3.3% (inactive)
Cc1ccc(-c2c(C)n([O-])c3c([n+]2=O)CCC3)cc1	0.293% (inactive)
CCOc1ccccc1Nc1ccc(C(=O)O)cc1[N+](=O)[O-]	-1.68% (inactive)
COC(=O)c1ccc2nc(-c3ccc(OC)c(OC)c3)c(Cc3ccccc3)n2c1	-1.07% (inactive)
Cc1ccc(S(=O)(=O)/N=C2\C=C(NS(=O)(=O)c3ccc(C)cc3)C(=O)c3ccccc32)cc1	-25.4% (inactive)
COc1ccc(-c2ccc(C(=O)NCCN3CCOCC3)c3occc23)c(C)c1	2.58% (inactive)
C=CCn1cnc2scc(-c3ccccc3)c2c1=O	-1.04% (inactive)
CC(C)Oc1cc(F)ccc1-c1cc(C(=O)Nc2cccc(Cl)c2)[nH]n1	0.377% (inactive)
CCc1nc2ccc(C(=O)Nc3ccc(OC)c(OC)c3)cn2c1N(C)C(=O)c1cccc(OC)c1	3.96% (inactive)
S=c1[nH]nc(-c2cc(-c3ccccc3)n[nH]2)n1/N=C/c1c2ccccc2cc2ccccc12	-58.9% (active)
COc1ccc(Br)cc1/C=N/Nc1ccc(S(=O)(=O)Nc2ccccc2C(=O)O)cc1[N+](=O)[O-]	-15.6% (inactive)
CCCCCCn1c(=O)n2n(c1=O)C[C@]1(OC(=O)NCc3ccc(OC)c(OC)c3)CN(S(=O)(=O)c3ccc(C)cc3)C[C@]1(O)C2	3.29% (inactive)
CC(=O)Nc1cc(-c2ccccc2N(C)C)cn2c(-c3ccc(F)c(Cl)c3)cnc12	-1.56% (inactive)
Cc1ccc(Cc2c(-c3ccccc3)nc3ccc(Cl)cn23)cc1	3.67% (inactive)
Cn1c(=O)[nH]c(=O)c2c1[nH]c(=S)n2Cc1ccccc1	-85.5% (active)
COc1cccc2c1C(=O)c1c(O)c3c(c(O)c1C2=O)CC(O)(C(C)=NNC(=O)c1ccc(Cl)c(Cl)c1)CC3OC1CC(N)C(O)C(C)O1 (stereo unspecified)	-61.1% (active)
O=C1c2cccnc2C(=O)N1Cc1cccs1	0.461% (inactive)

Compound	max response
Cc1cc(O)c(Sc2ccccc2)c(=O)o1	5.88% (inactive)
N#Cc1c2c(c(-c3ccccc3)[nH]c1=O)CCCC2	-4.1% (inactive)
C[C@@H]1CN([C@@H](C)CO)C(=O)CCCn2nncc2CO[C@@H]1CN(C)S(=O)(=O)c1ccc(-c2ccccc2)cc1	-0.942% (inactive)
O=C(N/N=C/c1cc2c(cc1Br)OCO2)C1COc2ccccc2O1 (stereo unspecified)	0.44% (inactive)
O=C(NNC(=S)NCc1ccco1)C(c1ccccc1)c1ccccc1	-8.48% (inactive)
O=C1/C(=C\c2ccc([N+](=O)[O-])cc2)CS(=O)(=O)C/C1=C/c1ccc([N+](=O)[O-])cc1	-83.1% (active)
CCOc1cc(/C=N/NC(=O)c2cc(-c3ccccc3)nc3ccccc23)ccc1O	1.21% (inactive)
CS(=O)(=O)c1ccc2nc(NC(=O)c3ccc(Cl)nc3)sc2c1	-8.02% (inactive)
COc1cccc(/C=N\NC(=O)C2=NNC(=O)C2C)c1O (stereo unspecified)	-72.8% (active)
COc1cccc(/C=N/NC(=O)c2[nH]nc3c2CCc2ccccc2-3)c1O	-53% (active)
CCC(c1nnnn1-c1ccc2c(c1)OCCO2)N1CCN(c2ccc(C(F)(F)F)cn2)CC1 (stereo unspecified)	-0.412% (inactive)
CCNC(=O)C1(C)CCCN(Cc2noc(-c3ccccc3OC)n2)C1 (stereo unspecified)	-0.357% (inactive)
O=C(NC(Cc1ccccc1)C(=O)N1CCCC(C(F)(F)F)C1)c1ccccc1 (stereo unspecified)	11.8% (inactive)
O=C(NC1CCCC1)C1c2ccccc2OCC(=O)N1Cc1ccccc1 (stereo unspecified)	-0.138% (inactive)
O=C1NC(O)CCN1C1CC(O)C(CO)O1 (stereo unspecified)	-0.0784% (inactive)
COc1cc(/C=N/NC(=O)c2ccc(N3CCCC3=O)cc2)ccc1O	0.256% (inactive)
CCc1nc2c(OCCc3cccc(OC)c3)cccn2c1N(C)C(=O)c1ccc(C)cc1	2.18% (inactive)
CC1(C)OC(=O)C2=C(C[C@@H](C3CC3)O[C@H]2c2ccc(Cl)cc2)O1	8.12% (inactive)
Cc1ccc(/C=C/C(=O)Nc2cc(S(=O)(=O)N3CCCCCC3)ccc2OCC(F)(F)F)o1	2.97% (inactive)
CCc1nc2c(OCc3ccc(F)c(F)c3)cccn2c1N(C)C(=O)c1ccco1	-3.84% (inactive)
O=C(Nc1ccc(S(=O)(=O)Nc2nccs2)cc1)c1cc(-c2ccncc2)nc2ccccc12	-67.1% (active)

Compound	max response
COc1cccc(-c2cnc3c(NC(C)=O)cc(-c4cc(F)ccc4OC)cn23)c1	0.465% (inactive)
CCOC(=O)N1CCN(C(=O)C[C@@H]2C[C@@]3(C(=O)OC)CC(C)(C)CC=C3N(Cc3ccco3)C2=O)CC1	-4.8% (inactive)
CCc1nc2ccc(C(=O)NCCNC(C)=O)cn2c1N(CC)Cc1cccc(Br)c1	2.11% (inactive)
N#Cc1c(-c2ccccc2)cc(-c2ccccc2)nc1SCC(=O)O	-13.7% (inactive)
O=Cc1cn(CCOc2ccc(F)cc2)c2ccccc12	7.27% (inactive)
CC=CCn1c(SCCCc2ccccc2)nc2c1c(=O)[nH]c(=O)n2C	-3.45% (inactive)
Nc1ccc2nc3c(=O)[nH]c(=S)[nH]c3nc2c1	-105% (active)
COc1ccc(NC(=O)C2Cc3c(-c4ccc(Cl)cc4)ccnc3O2)cc1 (stereo unspecified)	-2.22% (inactive)
COc1ccc(NC(=O)C2Cc3c(-c4ccc5c(c4)OCO5)ccnc3O2)cn1 (stereo unspecified)	-13.8% (inactive)
CC1=C(C(=O)OC(C)(C)C)C(c2ccc(Br)cc2)NC(=O)N1CCCC(=O)O (stereo unspecified)	-68.2% (active)
O=C(N/N=C/c1cc(Br)c(O)c([N+](=O)[O-])c1)C(O)(c1ccccc1)c1ccccc1	-58.4% (active)
CCOc1ccc2[nH]c(C(=O)N/N=C/c3cccc(OC)c3OC)cc2c1	8.06% (inactive)
C#Cc1ccc(NC(=O)C2(C)CCN2C(=O)Cc2ccc(-c3ccccc3)cc2)cc1 (stereo unspecified)	26.3% (inactive)
COC(=O)/C=C\C(=O)Nc1cccc([N+](=O)[O-])c1	-26.6% (inactive)
O=C(NCC(=O)N1CCCC(C(F)(F)F)C1)c1ccccc1F (stereo unspecified)	3.2% (inactive)
C[C@H]1CN([C@@H](C)CO)C(=O)c2cc(Br)cnc2O[C@H]1CN(C)S(=O)(=O)c1cccs1	6.03% (inactive)
COc1ccc(-c2cc(=O)c3c(O)cc(O[C@@H]4O[C@H](CO[C@@H]5O[C@@H](C)[C@H](O)[C@@H](O)[C@H]5O)[C@@H](O)[C@H](O)[C@H]4O)cc3o2)cc1O	0.0751% (inactive)
OC(c1ccccc1)(c1ccccc1)C1CCN(CCCOc2ccccc2)CC1	-3.47% (inactive)
NC(c1ccccc1)c1csc(NC(=O)Nc2cccc(C(F)(F)F)c2)n1 (stereo unspecified)	-16.7% (inactive)
COC(=O)c1c(C)[nH]c(C)c1-c1ccc([N+](=O)[O-])cc1	8.82% (inactive)
C=C1C(=O)[C@]23C[C@H]1CCC2[C@@]1(C)C(C[C@@H]3O)[C@](C)(C(=O)O)CC[C@@H]1O (stereo partly specified)	3.48% (inactive)

Compound	max response
COc1ccc(NC(=O)c2cc(-c3cc(OC)c(OC)c(OC)c3)nc3ccccc23)c(OC)c1	2.36% (inactive)
CCCCNC(=O)C[C@@H]1C[C@@]2(C(=O)OC)CC(C)(C)CC=C2N(Cc2ccco2)C1=O	4.39% (inactive)
COc1ccc([C@H]2CC(=O)C[C@@H](CCn3cc(CC4CCCC4)nn3)O2)cc1	9.59% (inactive)
CC(C)C1Cc2[nH][nH]c(=O)c2C(c2ccc(Cl)cc2)O1 (stereo unspecified)	-8.68% (inactive)
CC(C)N=C1CCCC1C(=S)SSC(=S)C1CCCC1=NC(C)C (stereo unspecified)	-54.3% (active)
c1ccc(-c2cc(-c3ccccc3)[nH]n2)cc1	-6.2% (inactive)
Cc1sc2nc(CSCC(=O)NC3CCCCC3)[nH]c(=O)c2c1C	-13.2% (inactive)
O=C(COC(=O)CCC(=O)c1cccs1)NCc1ccco1	-63% (active)
CC1(OC(=O)C2CCCC2)C(=O)C=C2C=C(c3ccc(C#N)cc3)OC=C2C1=O (stereo unspecified)	-76.4% (active)
O=C(Cc1ccc([N+](=O)[O-])cc1)NCCS(=O)(=O)N1CCN(c2ccccc2)CC1	-2.51% (inactive)
O=C(c1ncn2c1c(=O)[nH]c1ccccc12)N1CCc2ccccc2C1	-1.33% (inactive)
O=C1CSC(=S)N1/N=C/c1ccc(O)c([N+](=O)[O-])c1	-104% (active)
O=C1Nc2cc(C(=O)N3CCC(N4CCCCC4)CC3)ccc2S/C1=C\c1ccccc1	-1.98% (inactive)
C=C(C)C(=O)O[C@H]1C/C(C)=C\C(=O)/C=C(\C)[C@H](O)[C@@H]2OC(=O)C(=C)[C@@H]21	-56.7% (active)
Fc1ccc(COc2cccc(-c3n[nH]c(=S)o3)c2)cc1	-51.9% (active)
CCC(C(=O)NCc1ccccc1)n1c(Cc2cc(F)cc(F)c2)nc2ccccc21 (stereo unspecified)	0.77% (inactive)
Cc1cc(NC(=O)CN2CCCC(C)C2)n(-c2nc3ccccc3s2)n1 (stereo unspecified)	14.1% (inactive)
O=c1oc(/C=C/c2ccccc2)nc2ccccc12	8.43% (inactive)
